Screens as filed in PubChem BioAssay.
CHX counter: counter-screen for Shiga toxin inhibitors: cycloheximide protein synthesis inhibition; cell reporter, cycloheximide protein synthesis inhibition counterscreen; max response, %; hit rate 12% among 300,000; in the data active = max response mostly above about 13%, no sharp cut-off; inactive = mostly below about 14%; note: read at 38.3 µM for the half of the compounds with a filed dose; 0% is about no effect
Shiga inhibitor: blocks Shiga toxin action in Vero cells; Vero cells, Shiga toxin protein synthesis inhibition reporter; inhibition, % at 38.7 µM; hit rate 9.2% among 290,000; AID 2315; in the data active = inhibition mostly above about 28%, no sharp cut-off; inactive = mostly below about 43%; note: 0% is about no effect
HCMV inh: inhibitors of human cytomegalovirus | activity change, negative = inhibition, % at 57.5 µM | HFF cells, HCMV-luciferase reporter, 72 h; stronger effect = lower value | hit rate 4.5% among 410,000 | AID 1259415; in the data active = activity change below about -60%; inconclusive = no clear call, values can overlap the other calls; inactive = above about -39%; note: % is set by controls: 0 for no effect and ±100 for the full control effect
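Human foreskin fibroblasts infected with luciferase-reporter HCMV at MOI 1 PFU/cell, compounds at two doses. Luciferase measured 72 h post infection; normalized to buffer-only basal and Salinomycin (10uM) controls.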
Pf growth 48h: P. falciparum growth inhibition at 48 hours (one generation) | AID 504832 | Potency, µM (doses to about 28.7 µM), without a hit: at the top dose activity change, negative = inhibition, actives largely listed as inhibitors | hit rate 5.9% among 310,000 | P. falciparum luciferase growth in erythrocytes, 48 h; note: potency is the fitted concentration of half-maximal effect; % is set by controls: 0 for no effect and ±100 for the full control effect
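Parasite viability was followed by luminescence of a genomically integrated firefly luciferase. Cultures held 0.1% parasitemia at 2% hematocrit (final), incubated under 5% CO2 at 37 C.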
Pf growth 96h: inhibits malaria parasite growth, 96 h; P. falciparum luciferase reporter growth, 96 h; Potency, µM (titrated, usually from 28.7 µM), inactives show top-dose activity change, negative = inhibition, most hits filed as inhibitors; hit rate 6.9% among 320,000; note: potency is the fitted concentration of half-maximal effect; % is set by controls: 0 for no effect and ±100 for the full control effect
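Cell-based qHTS: luciferase-tagged P. falciparum in erythrocytes (2% hematocrit, 0.05% parasitemia final) incubated with compounds for 96 hours, 37 C, 5% CO2; luciferase detection reagent then added and luminescence measured.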
HCV inh: HCV inhibition | hit rate 3.4% among 340,000 | Potency, µM (series often up to 41.8 µM), inactives show top-dose activity change, negative = inhibition, usual class: inhibitors | Huh7.5.1 HCVcc-Cre infection, luciferase reporter, 44 h; note: potency is the fitted concentration of half-maximal effect; % is set by controls: 0 for no effect and ±100 for the full control effect
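After 44 h co-culture of compound, cells and HCVcc-Cre (~0.5 moi), substrate is added for 15 min at room temperature and luciferase measured over 15 sec. Cells were seeded at 1,000/well and pre-cultured 4 h.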
* marks the source's active call; other numbers are inactive results. Shown are actives, neighbours in structure and some others; about 21% of the full set was active somewhere. Unless noted, calls come from the whole dose curve; as a rule, active = well fitted inhibition curve with a large enough effect; inconclusive = small, poorly fitted or top-dose-only effect, or another doubt; inactive = no such curve, though single readings can be large or run the other way.

`CCOc1cc(CNCCc2c[nH]c3ccccc23)cc(Cl)c1OCC` gave CHX counter -3.7, Shiga inhibitor -13.8, HCMV inh -62.8*, Pf growth 48h inconclusive, Pf growth 96h inconclusive and HCV inh inconclusive.
Screening COc1ccc(CNC(=O)c2cc3cc4cc(OC)ccc4nc3o2)cc1 returned HCMV inh 13.5.
`COc1ccc2c(c1)CC/C(=C\c1ccc(OC)c(Cn3nc(C)cc3C)c1)C2=O` gave CHX counter -2.1, Shiga inhibitor -12.0, HCMV inh -9.3, Pf growth 96h 8.8% and HCV inh 3.98µM*.
Screening O=C(CN1CCCCCC1)Nc1ccccc1OC(F)F returned CHX counter -2.7, Shiga inhibitor 6.8, HCMV inh -37.1, Pf growth 48h 9.6%, Pf growth 96h 15.2% and HCV inh 5.8%.
Screening CC(C)c1ccc(OCC(=O)NC(C)c2ccccc2)cc1 (stereo not given) returned CHX counter 10.4, Shiga inhibitor -1.1, HCMV inh 4.3, Pf growth 48h 20.1%, Pf growth 96h 13.1µM* and HCV inh 5.2%.
Screening COc1cccc(-n2cc(C(=O)Nc3cc(OC)c(OC)c(OC)c3)c3ccccc3c2=O)c1 returned HCMV inh 60.9.
Screening Cc1noc(C(=O)Nc2cccnc2Cl)c1Cl returned CHX counter 14.7, Shiga inhibitor 6.0, HCMV inh 62.0, Pf growth 48h 54.0%, Pf growth 96h 24.0% and HCV inh -8.0%.
C=C1CCC[C@]2(C)C[C@H]3OC(=O)C(CN[C@@H](C)c4ccccc4)[C@H]3CC12 (stereo not given in full) was read as CHX counter -2.1, Shiga inhibitor -7.1, HCMV inh -63.9*, Pf growth 48h inconclusive, Pf growth 96h inconclusive and HCV inh inconclusive.
For Cc1ccnc(NC(=O)c2cnc(Cl)c(Cl)c2)c1 the results were CHX counter 32.5*, Shiga inhibitor 116.3*, HCMV inh -32.7, Pf growth 48h 50.2%, Pf growth 96h 23.8% and HCV inh -3.0%.
For CCn1nc(C)c(Br)c1-c1nc(CS(=O)(=O)c2ccsc2)no1 the results were CHX counter 28.0*, Shiga inhibitor 25.7, HCMV inh 19.0, Pf growth 48h 24.6%, Pf growth 96h 49.7% and HCV inh -29.4%.
`COc1ccc2c(c1)C(c1ccc(C)o1)=NNC(c1ccccc1)=N2` gave CHX counter 42.5*, Shiga inhibitor 95.8*, HCMV inh inconclusive, Pf growth 48h inconclusive, Pf growth 96h -0.5% and HCV inh -28.1%.
`Cc1ccc2c(c1)C(c1ccncc1)=NNC(c1ccc(F)cc1)=N2` gave CHX counter 15.6, Shiga inhibitor 16.2, HCMV inh -23.0, Pf growth 48h inconclusive, Pf growth 96h 52.0% and HCV inh -4.5%.
Screening CN1C2Cc3c(n(C)c4ccccc34)C1CC=C2CO (stereo not given) returned HCMV inh -1.1, Pf growth 48h 42.8%, Pf growth 96h -28.9% and HCV inh 4.2%.
O=C(c1cccc(C(F)(F)F)c1)C1CCCN(C(=O)c2cc(C3CC3)[nH]n2)C1 (stereo not given) was read as CHX counter 15.7, Shiga inhibitor 21.3, HCMV inh -67.5*, Pf growth 48h inconclusive, Pf growth 96h 58.2% and HCV inh inconclusive.
`Cc1cccc(-n2cc[nH]c2=S)c1C` gave CHX counter -2.1, Shiga inhibitor -8.7, HCMV inh -69.0*, Pf growth 48h 4.2%, Pf growth 96h -8.9% and HCV inh 2.6%.
O=C(Nc1cc(Sc2ccccn2)cc([N+](=O)[O-])c1)c1cccc(F)c1 was read as CHX counter 9.5, Shiga inhibitor 48.4, HCMV inh -67.3*, Pf growth 48h inconclusive, Pf growth 96h 16.1% and HCV inh inconclusive.
`Fc1ccc2c(c1)C(c1ccncc1)=NNC(c1ccc(Br)cc1)=N2` gave CHX counter 13.9, Shiga inhibitor -12.6, HCMV inh -33.0, Pf growth 48h inconclusive, Pf growth 96h inconclusive and HCV inh -25.1%.
Screening COc1cc2c(cc1OC)-c1cc(Nc3ccc(F)cc3)nc(=O)n1CC2 returned CHX counter -1.7, Shiga inhibitor -3.1, HCMV inh 24.0, Pf growth 48h 2.08µM*, Pf growth 96h 1.17µM* and HCV inh -12.6%.
Screening CCn1c(C)c(P(c2ccccc2)c2ccccc2)[n+]2ccccc12 returned CHX counter -2.7, Shiga inhibitor -10.3, HCMV inh -61.1*, Pf growth 48h 1.47µM*, Pf growth 96h 8.28µM* and HCV inh -15.4%.
Screening Cc1ccc2cc3cc(C(=O)NCCCN4CCCC4)oc3nc2c1 returned CHX counter 1.5, Shiga inhibitor 0.7, HCMV inh inconclusive, Pf growth 48h inconclusive, Pf growth 96h -23.6% and HCV inh 14.1µM*.
For COc1ccc(C(=O)c2coc3ccc(OC(C)=O)cc23)cc1 the results were CHX counter 26.5*, Shiga inhibitor 72.2*, HCMV inh 18.7, Pf growth 48h 212.3%, Pf growth 96h 152.8% and HCV inh inconclusive.
Screening CN(C)CCN(C(=O)c1ccc2c(c1)CCCC2)c1nc2c(F)cccc2s1 returned CHX counter 56.3*, Shiga inhibitor 62.0, HCMV inh 13.8, Pf growth 48h 6.7%, Pf growth 96h -25.3% and HCV inh -15.1%.
For COc1cc(/C=C2/CCc3ccccc3C2=O)cc(OC)c1OC the results were CHX counter 10.7, Shiga inhibitor 13.3, HCMV inh inconclusive, Pf growth 48h inconclusive, Pf growth 96h inconclusive and HCV inh inconclusive.
O=C(CCCc1nc2ccccc2s1)Nc1ccccc1 was read as CHX counter 23.7, Shiga inhibitor 23.9, HCMV inh -3.5, Pf growth 48h -10.9%, Pf growth 96h -31.6% and HCV inh 0.5%.
For CCOCc1c(C(=O)NCc2ccccc2CN2CCCC2)oc2ccccc12 the results were HCMV inh -5.5, Pf growth 48h inconclusive, Pf growth 96h inconclusive and HCV inh inconclusive.
Screening Clc1ccc(Nc2nc(-c3cccnc3)cs2)cc1 returned CHX counter 41.3*, Shiga inhibitor 119.1*, HCMV inh 17.0, Pf growth 96h 10.4% and HCV inh -25.8%.
For COC(=O)c1c(NC(=O)c2cc3nc(-c4ccc(Br)cc4)cc(C(F)(F)F)n3n2)sc2c1CCCC2 the results were HCMV inh 17.2.
CCN(C(=O)c1cc2cc3ccc(OC)cc3nc2o1)c1cccc(C)c1 was read as HCMV inh -19.9.
Cc1cc(Cl)ccc1OCC(=O)Nc1nc(-c2cccnc2)cs1 was read as CHX counter 1.1, Shiga inhibitor 11.6, HCMV inh 0.0, Pf growth 48h inconclusive, Pf growth 96h 0.0% and HCV inh 10.5%.
`COc1ccc2occ(C(=O)c3cccs3)c2c1` gave CHX counter 39.8*, Shiga inhibitor 96.4*, HCMV inh 25.4, Pf growth 96h 299.4% and HCV inh -18.5%.
